Rows were chosen to be rich in hits. Some 6.2% of all compounds tested hit in one or more screens of this group.
KB-3-1 tox: KB-3-1 parental cell cytotoxicity; KB-3-1 viability, CellTiter-Glo ATP luminescence, 72 h; Potency, µM (highest dose often 46.1 µM), usual class: cytotoxic; hit rate 1.4% among 400,000; AID 1347075; also: % is scaled to controls: 0 for no effect and ±100 for the full control effect; nearly all actives have a fitted effect of over 60% in size
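Here the drug-naive KB-3-1 line serves as comparator for MDR sub-line selectivity; cells received compound titrations, 72 h at 37 °C, then CellTiter-Glo readout.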
HT1080 IDH1KD tx: kills HT-1080 cells with IDH1 knockdown. HT-1080 IDH1 knockdown viability, ATP luminescence, 48 h. Potency, µM (series often up to 46.1 µM), for the others: at the highest dose activity, negative = toxicity, usual class: cytotoxic. hit rate 2% among 360,000. AID 686971;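 also: 0% = DMSO wells and -100% = cell-free medium wells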
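HT-1080-IDH1KD cells (IDH1 knocked down), 750/well in RPMI with 5% FBS, treated with compound 48 h at 37 degrees C. Viability by CellTiter-Glo luminescence, normalised to DMSO and no-cell wells; concentration-response curves classed.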
HT1080-NT tox: kills 2HG-producing HT-1080-NT fibrosarcoma cells; AID 686970; hit rate 1.6% among 360,000; HT-1080-NT fibrosarcoma viability, CellTiter-Glo ATP luminescence, 48 h; Potency, µM (titrated, usually from 46.1 µM), for the others: top-dose activity, negative = less viability, hits mostly cytotoxic;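 also: NT is the 2HG producing partner of a matched IDH1 knockdown line; 0% = DMSO-treated cells and -100% = media-only wells without cells; nearly all actives have a fitted effect of over 55% in size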
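750 cells/well, RPMI + 5% FBS; 2 h settle, compound pin-transfer, 48 h at 37 degrees C. CellTiter-Glo 10 min RT, luminescence. Normalized to DMSO and media-only wells.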
ATXN viability: cell viability loss in ATXN counter-screen; S2 cells (HEK-293 line with an ATXN2-luciferase reporter) viability, CellTiter-Fluor protease fluorescence, 24 h; Potency, µM (series often up to 56.7 µM), hits mostly cytotoxic; hit rate 0.49% among 400,000; AID 651635; also: nearly all actives have a fitted effect of over 40% in size
KB-V1 MDR tox: kills drug-selected multidrug resistant KB-V1 cells | KB-V1 MDR cells viability, CellTiter-Glo, 72 h | Potency, µM (titrated, usually from 46.1 µM), hits mostly cytotoxic | hit rate 3.4% among 400,000; also: % is scaled to controls: 0 for no effect and ±100 for the full control effect; nearly all actives have a fitted effect of over 60% in size
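Potencies derive from concentration-effect curves fitted to normalized luminescence (CellTiter-Glo) of KB-V1 cells treated for 72 h at 37 degrees C in phenol-red-free DMEM containing 10% FBS.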
ATXN2 expr inh: reduces ATXN2 reporter expression in HEK-293 cells. HEK-293 ATXN2-luciferase reporter, luminescence, 24 h. Potency, µM (series often up to 57 µM), inactives show at the top dose activity change, negative = inhibition, actives largely listed as inhibitors. hit rate 0.72% among 360,000; also: % is scaled to controls: 0 for no effect and ±100 for the full control effect; nearly all actives have a fitted effect of over 55% in size
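qHTS (up to 57 uM final) was run with 24 h compound exposure of reporter cells at 37 °C. Each well was multiplexed: SteadyGlo luminescence measured ATXN2-luciferase expression after a fluorogenic Gly-Phe-AFC viability readout (25 uM final).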
Active calls of the source: *. Calls follow the shape of the dose curve; as a rule, active = well fitted curve in the direction sought with a large enough effect; inconclusive = small, poorly fitted or top-dose-only effect, or another doubt; inactive = no such curve, though single readings can be large; an effect the other way counts as inactive or inconclusive. Potency is read from the fitted curve at half-maximal effect.

How did O=C(NNc1ccc(Cl)cc1)c1cccs1 do in these assays?
KB-3-1 tox: inactive; HT1080 IDH1KD tx: 6.51µM*; HT1080-NT tox: 4.61µM*; ATXN viability: inactive; KB-V1 MDR tox: inactive; ATXN2 expr inh: inconclusive

Results for CCOC(=O)[C@H](CCc1ccccc1)N[C@H]1CS[C@H](c2cccs2)CN(CC(=O)O)C1=O ?
ATXN viability: inactive; ATXN2 expr inh: 70.5%

How did CCOC(=O)C1CCCN(C(=O)C2COc3ccccc3O2)C1 (stereo unspecified) do in these assays?
KB-3-1 tox: inactive; HT1080 IDH1KD tx: 3.4%; HT1080-NT tox: 4.4%; ATXN viability: inactive; KB-V1 MDR tox: inactive; ATXN2 expr inh: 9.1%

How did Cc1cc([N+](=O)[O-])ccc1NCc1cccc2ccccc12 do in these assays?
KB-3-1 tox: inactive; HT1080 IDH1KD tx: -0.8%; HT1080-NT tox: inconclusive; ATXN viability: inactive; KB-V1 MDR tox: 13µM*; ATXN2 expr inh: -2.3%

How did COc1ccc(-n2c(=O)c3sc4ccccc4c3n(CC(=O)N3CCCC3)c2=O)cc1 do in these assays?
KB-3-1 tox: inactive; ATXN viability: inconclusive; KB-V1 MDR tox: inactive; ATXN2 expr inh: -1.7%

Results for COc1ccc(NC(=O)c2oc3ccccc3c2NC(=O)COc2ccc(F)cc2)c(OC)c1 ?
KB-3-1 tox: inactive; ATXN viability: inactive; KB-V1 MDR tox: inactive; ATXN2 expr inh: -4.3%

What do the screens show for `CCc1cc(=O)[nH]c(-n2[nH]c(-c3ccccc3)cc2=O)n1`?
KB-3-1 tox: inactive; HT1080 IDH1KD tx: 0.2%; HT1080-NT tox: 14.6%; ATXN viability: inactive; KB-V1 MDR tox: inconclusive; ATXN2 expr inh: 7.6%

What do the screens show for `O=[N+]([O-])c1cc([N+](=O)[O-])c2cc3ccccc3nc2c1`?
KB-3-1 tox: 3.66µM*; HT1080 IDH1KD tx: 4.61µM*; HT1080-NT tox: 16.4µM*; ATXN viability: inconclusive; KB-V1 MDR tox: inactive; ATXN2 expr inh: 17.6%

Results for O=C(N/N=C/c1cccs1)c1cc(C2CC2)nc2ccccc12 ?
KB-3-1 tox: 18.4µM*; HT1080 IDH1KD tx: inconclusive; HT1080-NT tox: inconclusive; ATXN viability: inactive; KB-V1 MDR tox: inconclusive; ATXN2 expr inh: inconclusive

Results for COc1ccc(CNS(=O)(=O)CCNC(=O)c2cccc(OC)c2)cc1 ?
KB-3-1 tox: inactive; HT1080 IDH1KD tx: 2.8%; HT1080-NT tox: 5.0%; ATXN viability: inactive; KB-V1 MDR tox: 16.4µM*; ATXN2 expr inh: 5.6%

Results for Cc1ccc(S(=O)(=O)N2CCCN(C(=O)CNC(=O)c3cccc(C)c3)CC2)cc1 ?
KB-3-1 tox: inactive; HT1080 IDH1KD tx: -3.5%; HT1080-NT tox: 0.4%; ATXN viability: inactive; KB-V1 MDR tox: inactive; ATXN2 expr inh: -4.4%

What do the screens show for `O=C(COc1ccc(C(=O)c2ccc(F)cc2)cc1)Nc1cccc(S(=O)(=O)N2CCOCC2)c1`?
KB-3-1 tox: inactive; HT1080 IDH1KD tx: -12.6%; HT1080-NT tox: -12.5%; ATXN viability: inconclusive; KB-V1 MDR tox: 11.6µM*; ATXN2 expr inh: 0.0%

How did O=[N+]([O-])c1ccc(/C=C/c2ccnc3ccccc23)c([N+](=O)[O-])c1 do in these assays?
KB-3-1 tox: inactive; KB-V1 MDR tox: inactive

Results for Cc1ccc(C(=O)N2CC(C)OC(C)C2)cc1S(=O)(=O)N1CCCCC1 (stereo unspecified) ?
KB-3-1 tox: inactive; HT1080 IDH1KD tx: 9.1%; HT1080-NT tox: 7.0%; ATXN viability: inactive; KB-V1 MDR tox: inconclusive; ATXN2 expr inh: -2.9%

What do the screens show for `COc1cccc(-c2sc3ccccc3c2-c2ccc(OCCN3CCCC3)cc2)c1`?
KB-3-1 tox: inconclusive; HT1080 IDH1KD tx: inconclusive; HT1080-NT tox: inconclusive; ATXN viability: inconclusive; KB-V1 MDR tox: inconclusive; ATXN2 expr inh: 28.2µM*

Results for NC(=O)[C@@H]1CCCN1C(=O)CCN1Cc2ccccc2OC(c2ccccc2F)C1 (stereo partly specified) ?
ATXN viability: inactive

Results for Cc1cccc(-c2ccc(NC(=O)C3CCN(CC4CC4)CC3)cc2)c1 ?
KB-3-1 tox: inactive; HT1080 IDH1KD tx: inconclusive; HT1080-NT tox: 20.6µM*; ATXN viability: inactive; KB-V1 MDR tox: inactive; ATXN2 expr inh: -38.5%

How did CCC1NC(=O)c2cc3ccccc3cc2-n2c1nc1cc(F)ccc1c2=O (stereo unspecified) do in these assays?
KB-3-1 tox: inactive; HT1080 IDH1KD tx: 2.8%; HT1080-NT tox: 13.7%; ATXN viability: inactive; KB-V1 MDR tox: inconclusive; ATXN2 expr inh: -7.1%

What do the screens show for `CCOC(=O)N1CCC(NC(=O)c2ccc3c(c2)N=C(C)c2ccccc2S3)CC1`?
KB-3-1 tox: inactive; HT1080 IDH1KD tx: -22.0%; HT1080-NT tox: -13.5%; ATXN viability: inactive; KB-V1 MDR tox: inactive; ATXN2 expr inh: -13.8%

Results for S=C(NCc1ccc(Cl)cc1)NCc1ccccn1 ?
KB-3-1 tox: inactive; HT1080 IDH1KD tx: 2.5%; HT1080-NT tox: 5.5%; ATXN viability: inactive; KB-V1 MDR tox: inactive; ATXN2 expr inh: -2.5%

What do the screens show for `C/C=C(/C)C(=O)OC1CC(C)(C)C[C@H]2C3=CC[C@@H]4[C@@]5(C)CCC(O[C@@H]6O[C@@H](C(=O)O)[C@@H](O)C(O[C@@H]7OC[C@H](O)[C@@H](O)[C@@H]7O[C@@H]7OC(CO)C(O)[C@@H](O)[C@@H]7O)C6O[C@@H]6OC(CO)C(O)C(O)C6O)[C@@](C)(CO)[C@@H]5CC[C@]4(C)[C@]3(C)CC(O)[C@@]12CO` (stereo partly specified)?
KB-3-1 tox: inactive; HT1080 IDH1KD tx: inconclusive; HT1080-NT tox: inconclusive; ATXN viability: 31.6µM*; KB-V1 MDR tox: inactive; ATXN2 expr inh: 0.0%

Results for COC(=O)c1c(NC(=O)CS(=O)(=O)c2ccccc2)sc(C)c1C ?
KB-3-1 tox: inactive; HT1080 IDH1KD tx: -12.3%; HT1080-NT tox: -3.9%; ATXN viability: inactive; KB-V1 MDR tox: inactive; ATXN2 expr inh: 0.0%

Results for O=C(CSc1ncc(S(=O)(=O)c2ccc(Cl)cc2)c(=O)[nH]1)Nc1ccc2c(c1)OCCO2 ?
KB-3-1 tox: inactive; ATXN viability: inactive; KB-V1 MDR tox: inactive; ATXN2 expr inh: 8.4%

What do the screens show for `O=C(C[n+]1cc(-c2ccccc2)n2c1CCC2)Nc1nc(-c2ccccc2)cs1`?
KB-3-1 tox: 16.4µM*; HT1080 IDH1KD tx: -10.2%; HT1080-NT tox: 0.1%; ATXN viability: inactive; KB-V1 MDR tox: inactive; ATXN2 expr inh: 10.1%

Results for CCNC(=S)N/N=C1\CCCCc2ccccc21 ?
KB-3-1 tox: inactive; HT1080 IDH1KD tx: 7.6%; HT1080-NT tox: 8.0%; ATXN viability: inactive; KB-V1 MDR tox: 16.4µM*; ATXN2 expr inh: 5.1%

Results for Cc1ccc2cc(CN(CCN3CCCC3)C(=O)Nc3ccc(F)cc3)c(=O)[nH]c2c1C ?
KB-3-1 tox: inactive; HT1080 IDH1KD tx: inconclusive; HT1080-NT tox: 23.1µM*; ATXN viability: inconclusive; KB-V1 MDR tox: inactive; ATXN2 expr inh: -21.9%

Results for COc1ccccc1N1CCN(C(=O)c2cc(N3C(=O)C4C5CCC(C5)C4C3=O)ccc2Cl)CC1 (stereo unspecified) ?
KB-3-1 tox: inactive; HT1080 IDH1KD tx: -0.7%; HT1080-NT tox: -0.5%; ATXN viability: inactive; KB-V1 MDR tox: 4.11µM*; ATXN2 expr inh: -10.8%
